This passage reports Potency results from PubChem BioAssay (NCATS).

SMILES strings stand for the structures. Unmarked numbers belong to inactive results. The rule behind the calls is not given here.
Potency is the fitted concentration of half-maximal effect.

This experiment relates to HIV-1 nucleocapsid protein NCp7 (binding to TG oligonucleotide). Kind of experiment: HIV Nucleocapsid (AID 346).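 Note: potency is for inhibitors that block NC binding and lower polarization.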 The settings on record: HIV-1 NC / fluorescein-TGTGTGTG probe, fluorescence polarization. A digest of the protocol: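 10 nM TG4xF probe with 100 nM nucleocapsid protein in high-salt Hepes pH 7.5 (250mM NaCl) containing 1uM ZnCl2 and reducing agents. Compound inhibition of binding was read as fluorescein polarization after 1 hr at room temperature.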
With `CC(C)NC(=O)N1CC[C@@]2(CCCN(C(=O)c3cnccn3)C2)C1`, the Potency was over 20 µM.
With `O=C(Nc1cccc(F)c1)N1CCCC2(CCN(C(=O)c3ccco3)CC2)C1` the figure was over 20 µM; with `CN1CCN(c2nc(-c3ccccc3C(F)(F)F)nc3ccccc23)CC1`, over 20 µM; with `CCNc1ncc2nc(-c3cc(F)cc(F)c3)c(=O)n(CCc3ccccc3)c2n1`, over 20 µM.
Regarding `COCC(=O)N1CCC2(CCCN(Cc3ccc(C#N)cc3)C2)CC1`, the Potency is over 20 µM.
As for `CN(C)Cc1ccccc1-c1nc(NC2CC2)c2ccccc2n1`, the Potency was over 20 µM.
Consider `COc1ccc(NC(=O)N2CC[C@@]3(CCCN(C(=O)c4cccc(F)c4)C3)C2)cc1`, for which the Potency is over 20 µM.
With `COc1ccccc1CN1CCC2(CC1)CCN(C(=O)c1cccc(F)c1)CC2` the figure was over 20 µM.
Regarding `COc1ccccc1-c1cc(N(C)Cc2ccco2)ncn1`, the Potency was over 20 µM.
With `CN(C)c1ccc(-c2nc(NCCc3cnc[nH]3)c3ccccc3n2)cc1` the figure was over 20 µM.
As for `CN1CCN(c2ncnc3ccc(-c4ccc(C(=O)N(C)C)cc4)cc23)CC1`, the Potency is over 20 µM.
For the compound `Cc1cnc(CNc2ccnc(-c3c(C)noc3C)n2)cn1`, the Potency is over 20 µM.
With `COc1ccccc1CNc1cc(-c2cccnc2)ncn1` the figure was over 20 µM; with `COc1ccc2[nH]cc(CCNc3ncncc3-c3c(C)noc3C)c2c1`, over 20 µM.
As for `Cn1cccc1C(=O)N1CCC[C@@]2(CCN(Cc3cc(C(F)(F)F)cc(C(F)(F)F)c3)C2)C1`, the Potency is over 20 µM.
